Source: PubChem (NMMLSC)
MEP2-GFP yeast = modulators of MEP2-GFP levels in yeast, primary screen, S. cerevisiae, multiplex flow cytometry, MLPCN library; S. cerevisiae MEP2-GFP strain, 3 h; 100% = DMSO control level; AID 2016, 2009; 0.51% of 330,000 active; GFP response vs DMSO, % at 10 µM;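 active means GFP response versus DMSO above a set limit, roughly screen mean plus 3 SD, cut at about 180% in these data; inconclusive means fewer than 70 cells counted for a yeast strain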;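 further: median GFP fluorescence of the barcode-gated MEP2-GFP cells per well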
CIT2 TOR yeast = modulators of CIT2-GFP expression in yeast, primary screen, S. cerevisiae, GFP fusion, multiplex flow cytometry, MLPCN library. S. cerevisiae CIT2-GFP strain, 3 h; 100 means same as DMSO wells. GFP response vs DMSO, % at 10 µM. 0.065% of 320,000 active. AID 2029, 2009;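 active means GFP response relative to DMSO above a set limit, near the screen mean plus 3 SD, cut at about 150% in these data; inconclusive means Fewer than 70 cells measured for a yeast strain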;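 further: ratio of well median GFP fluorescence to mean of DMSO wells on the plate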
AGP1 TOR yeast = modulators of AGP1-GFP expression in yeast TOR pathway, primary screen, cell-based, multiplex flow cytometry, S. cerevisiae, MLPCN library | 3 h; GFP as percent of DMSO wells | GFP response vs DMSO, % at 10 µM | 0.02% of 320,000 active | AID 2066, 2009;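 active means GFP response relative to DMSO above a set limit, near screen average plus 3 SD, cut at about 150% in these data; inconclusive means fewer than 70 cells counted for the yeast strain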;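 further: median GFP channel fluorescence of the gated AGP1 strain per well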
LAP4 TOR yeast = modulators of LAP4-GFP expression in yeast, primary screen, S. cerevisiae, multiplex flow cytometry, MLPCN library. 3 h; median GFP as percent of DMSO wells. GFP response vs DMSO, % at 10 µM. 0.34% of 320,000 active;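 active means GFP response vs DMSO above a set limit, about the screen mean plus 3 SD, cut at about 150% in these data; inconclusive means under 70 cell events counted for the yeast strain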
Efflux pump inh = inhibitors of Candida efflux pumps in yeast, primary screen, S. cerevisiae, Nile Red, multiplex; 0.44% of 330,000 active; S. cerevisiae Candida pump triplex; inhibition, % at 10 µM;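 active means plate passing quality check with inhibition over a set limit, or well fluorescence over plate mean plus 4 SD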;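 further: Nile Red retained in pooled yeast measured as flow cytometry median fluorescence; higher means more Nile Red kept so more efflux inhibition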
RPL19A-GFP yeast = RPL19A-GFP expression modulators in yeast, primary screen, cell-based, S. cerevisiae, multiplex flow cytometry, MLPCN; S. cerevisiae RPL19A-GFP strain, 3 h; hits give low values; percent response vs DMSO, % at 10 µM; 0.3% of 330,000 active; AID 2025, 2009;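 active means percent response vs DMSO below 50%; inconclusive means fewer than 70 events counted for the yeast strain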;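 further: median channel GFP fluorescence of the barcoded RPL19A-GFP strain; lower means less RPL19A-GFP as with rapamycin TOR inhibition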
Each line names hits and unclear results; the compound was inactive in the other large screens; [ ] = remark or other dose. A selection: hits, their analogues and other compounds. The true share with any hit is near 1.3%.

CCOC(=O)c1ccc(N=Cc2nc3ccccc3n2C)cc1	none
CCCOc1ccc(-c2c(C(=O)N/N=C/C3CC=CCC3)nnn2-c2nonc2N)cc1 (stereo not given)	none
O=C(N/C(=C\c1ccccc1)C(=O)N1CCOCC1)c1ccccc1Br	none
Cc1cccc(NS(=O)(=O)c2ccc(-n3cccn3)cc2)c1C	CIT2 TOR yeast inconclusive, AGP1 TOR yeast inconclusive, RPL19A-GFP yeast 22.4[may fluoresce violet]
CCOC(=O)/C(C#N)=C\c1cn(C)c2ccccc12	none
CC(=O)Nc1ccc(S(=O)(=O)N2CCN=C2SCc2ccc(C)cc2)cc1	none
O=c1cc(O)nc(SCc2ccc(Cl)cc2)[nH]1	MEP2-GFP yeast 352[may fluoresce violet], CIT2 TOR yeast inconclusive
CC(CNC(=O)COC(=O)c1ccco1)c1ccccc1 (stereo not given)	none
Cc1onc(-c2ccccc2)c1C(=O)NC(=S)NNC(=O)c1ccco1	LAP4 TOR yeast 158.2
CCCCC1=CC2=CC(=O)C(C)(OC(=O)CC)C(=O)C2=CO1 (stereo not given)	MEP2-GFP yeast 260.1[may fluoresce violet], CIT2 TOR yeast inconclusive, AGP1 TOR yeast inconclusive, RPL19A-GFP yeast 35.4[may fluoresce violet]
NC(=O)CC12CC3CC(C1)CC(CC(N)=O)(C3)C2	none
C=CCOc1ccc(/C(O)=C2/C(=O)C(=O)N(CCCN3CCOCC3)C2c2ccc(OC)cc2)cc1 (stereo not given)	none
O=C(Nc1ccc(CN2CCOCC2)cc1)c1ccccc1F	CIT2 TOR yeast inconclusive, RPL19A-GFP yeast 40.8[may fluoresce violet]
Cc1[nH]c2ccccc2c1CN1CCC(CO)(Cc2ccccc2)CC1	CIT2 TOR yeast inconclusive, RPL19A-GFP yeast 42[may fluoresce violet]
CN1C(=O)C(=O)/C(=C(/O)c2ccc(Br)cc2)C1c1cccc([N+](=O)[O-])c1 (stereo not given)	none
CCOC(=O)N1CCN(c2cc(=O)n(C3CCCCC3)c(=O)[nH]2)CC1	MEP2-GFP yeast 266.0[may fluoresce violet], CIT2 TOR yeast inconclusive, AGP1 TOR yeast inconclusive
O=C(C1=C(O)C(=O)N(c2ncccn2)C1c1ccc(F)cc1)c1ccco1 (stereo not given)	MEP2-GFP yeast 506[may fluoresce violet], RPL19A-GFP yeast 43[may fluoresce violet] (no result: CIT2 TOR yeast, AGP1 TOR yeast, LAP4 TOR yeast)
CCCc1ccc(/C=C2\C(=O)c3ccccc3C(O)=C2C(=O)OCC)cc1	Efflux pump inh 1.9
CC(=O)Oc1ccc2ccccc2c1C(NC(=O)Cc1ccccc1)c1ccc(Cl)cc1 (stereo not given)	none
COc1ccc(CCNC(=O)/C=C/c2ccc(OC)c(S(=O)(=O)N3CCOCC3)c2)cc1	none
Cc1ccc(NS(=O)(=O)c2ccc(-n3cccn3)cc2)cc1F	CIT2 TOR yeast inconclusive, AGP1 TOR yeast inconclusive, RPL19A-GFP yeast 13.9[may fluoresce violet]
O=c1cc(-c2ccccc2)c2cc(Cl)c(O)c(CN3CCOCC3)c2o1	none
Cc1nnc2sc(SCC(=O)Nc3nccs3)nn2c1=O	MEP2-GFP yeast 235[may fluoresce violet], CIT2 TOR yeast inconclusive, AGP1 TOR yeast inconclusive, RPL19A-GFP yeast 22[may fluoresce violet]
CCC(NC(=O)CCC(=O)N1CCN(S(=O)(=O)c2ccc(C)cc2)CC1)c1ccc(C)cc1 (stereo not given)	none
O=C(Cc1ccccc1)N/N=C/c1cccn1-c1ccc([N+](=O)[O-])cc1	MEP2-GFP yeast 185[may fluoresce violet], CIT2 TOR yeast inconclusive, AGP1 TOR yeast inconclusive, LAP4 TOR yeast inconclusive, RPL19A-GFP yeast 32[may fluoresce violet]
C=CCOc1ccc(/C(O)=C2/C(=O)C(=O)N(CCCN3CCOCC3)C2c2ccccc2)cc1 (stereo not given)	MEP2-GFP yeast 315.5[may fluoresce violet], CIT2 TOR yeast inconclusive, AGP1 TOR yeast inconclusive, RPL19A-GFP yeast 29.2[may fluoresce violet]
CCOC(=O)c1nn(-c2ccc(C)cc2)c(C)c1C(C)=O	none
O=C(CCNS(=O)(=O)c1ccccc1F)N1CCN(C(c2ccccc2)c2ccccc2)CC1	none
Nc1ccc(CC2SC(=O)NC2=O)cc1 (stereo not given)	MEP2-GFP yeast 415.7[may fluoresce violet], CIT2 TOR yeast inconclusive, AGP1 TOR yeast inconclusive
N#CC12COC3(CCCCC3C1(C#N)C#N)OC2=N (stereo not given)	MEP2-GFP yeast 181.9[may fluoresce violet], CIT2 TOR yeast inconclusive, AGP1 TOR yeast inconclusive, RPL19A-GFP yeast 48.4[may fluoresce violet]
O=C1/C(=C/C=C/c2ccco2)SC(=S)N1c1ccc(O)cc1	none
CN(C)c1ccc(N=Cc2nc(-c3ccccc3)oc2OC(=O)c2cccc(Br)c2)cc1	none
O=C1CSC(=S)N1/N=C/c1cc(Br)c(O)c(Br)c1	Efflux pump inh 7.5
COCCNC(=O)c1onc(CSc2ccncc2)c1C(=O)NCCOC	none
CC(C)C(C(=O)NCc1ccco1)N(Cc1ccco1)C(=O)CNS(=O)(=O)c1ccc(F)cc1 (stereo not given)	MEP2-GFP yeast inconclusive, CIT2 TOR yeast inconclusive, AGP1 TOR yeast inconclusive, RPL19A-GFP yeast 24[may fluoresce violet]
O=C1c2ccccc2C2=Nc3ccccc3SC(c3cccc(F)c3)C12 (stereo not given)	MEP2-GFP yeast 180.0
CCC12CC3CC(C1)CC(C(=O)O)(C3)C2	MEP2-GFP yeast 182.6[may fluoresce violet], CIT2 TOR yeast inconclusive
c1cc(-c2cc3cc(N4CCOCC4)ccc3o2)cs1	none
N#Cc1ccccc1Cn1cc(/C=C/[N+](=O)[O-])c2ccccc21	LAP4 TOR yeast 156
Cc1nc(SCC(=O)N2CCc3ccccc32)n[nH]1	MEP2-GFP yeast 365[may fluoresce violet], CIT2 TOR yeast inconclusive, AGP1 TOR yeast inconclusive, RPL19A-GFP yeast 40[may fluoresce violet]
Cc1cccc(NC2=Nc3ccccc3N3C2=Nc2c(c(C)nn2-c2ccccc2)C3c2ccc(O)c(O)c2)c1 (stereo not given)	none
COc1cccc(C(N)=O)c1OC(=O)Cc1ccccc1F	none
COc1cccc(C(=O)Nc2ccc3[nH]c(=O)[nH]c3c2)c1OC	none
CCOCCCn1c(=NC(=O)c2cccnc2)c(C(=O)OCC)cc2c(=O)n3ccccc3nc21	MEP2-GFP yeast 196[may fluoresce violet], CIT2 TOR yeast inconclusive, RPL19A-GFP yeast 43[may fluoresce violet]
Cn1c(N2CCN(C(=O)Nc3ccc(F)cc3)CC2)nc2ccccc21	none (no result: AGP1 TOR yeast)
Cc1cc(O)c(C(C)C)cc1NS(=O)(=O)c1ccccc1	MEP2-GFP yeast 182[may fluoresce violet], CIT2 TOR yeast inconclusive, RPL19A-GFP yeast 46[may fluoresce violet]
Cc1nc2ccc(NC(=O)CSc3nnc(C)s3)cc2[nH]1	none
COc1ccc(/C=C(/NC(=O)c2ccccc2)C(=O)NCc2ccco2)cc1	MEP2-GFP yeast inconclusive, CIT2 TOR yeast inconclusive, AGP1 TOR yeast inconclusive, RPL19A-GFP yeast 46[may fluoresce violet]
C=CCc1cc(OC)ccc1OCCOCCN1CCc2ccccc2C1	none
NNC(=O)c1ccc(CSc2nc3ccccc3[nH]2)cc1	CIT2 TOR yeast inconclusive, AGP1 TOR yeast inconclusive, RPL19A-GFP yeast 45.4[may fluoresce violet]
CCc1oc2ccccc2c1C(=O)CCN1CCCCC1	LAP4 TOR yeast 154
CCOC(=O)C1=C(Cc2ccc(C)cc2)C(=O)c2ccccc2C1=O	LAP4 TOR yeast 168
COc1ccccc1C(=O)Nc1nsc(-c2ccccc2)n1	LAP4 TOR yeast 151
CC(=O)Nc1ccc(NC(=O)c2ccco2)cc1	none
Cc1nc(NC(=O)c2cnccn2)ccc1Br	none
COCCNC(=O)CSc1cc(=O)n(C)c2cc(Cl)ccc12	none
O=c1c2ccccc2ncn1-c1ccccc1C(F)(F)F	none
CCN(CC)CCN1C(=O)/C(=C\c2ccc(Cl)c([N+](=O)[O-])c2)SC1=Nc1ccc(OC)cc1	MEP2-GFP yeast 197.3[may fluoresce violet], CIT2 TOR yeast inconclusive, AGP1 TOR yeast inconclusive
